The campaign covered roughly 340,000 compounds. About 1,000 (0.29%) were called active. These entries were drawn from the full list. Entries with a potency or affinity are not part of this list. A number with no mark means an inactive call. Rule as the data show it: inconclusive = inhibition above about 27% without an active follow-up result; inactive = below that.
assay: NS1A inhibition, H1N1 influenza, cell based functional assay (AID 504329); conditions: percent inhibition, at 12.5 µM, active compounds read high

| SMILES | inhibition [%] |
| --- | --- |
| CCc1ccc(NC(=O)CN(c2ccc(OC)cc2)S(=O)(=O)c2c(C)[nH]c(=O)[nH]c2=O)cc1 | 2.97 |
| CN1CCN(c2ccc(S(=O)(=O)N3CCCCC3)cc2NC(=O)COc2ccc(F)cc2)CC1 | -7.14 |
| N#CC1=C(N)Oc2c(ccc3cccnc23)C1c1ccccc1 (stereo not given) | 25.4 |
| COC(=O)C1=C(C)OC(N)=C(C#N)C1c1cc2cc(C)ccc2nc1Cl (stereo not given) | 11.8 |
| C[n+]1cccc(C2C(C#N)=C(N)Oc3c2ccc2ccccc32)c1 (stereo not given) | -17.7 |
| COc1cc(C2C(C#N)=C(N)Oc3c2ccc2ccccc32)ccc1OCC(=O)Nc1ccc(C)cc1 (stereo not given) | 1.8 |
| CCc1ccc(C2C(C#N)=C(N)Oc3cc(N)ccc32)cc1 (stereo not given) | 0.13 |
| COc1ccc(C2C(C#N)=C(N)Oc3c2ccc2cccnc32)cc1OC (stereo not given) | -15.7 |
| CC(=O)C1=C(C)OC(N)=C(C#N)C1c1cc2cccc(C)c2nc1Cl (stereo not given) | -6.22 |
| CCOC(=O)C1=C(C)OC(N)=C(C#N)C1c1cc2cc(C)ccc2nc1N1CCCCC1 (stereo not given) | -5.59 |
| CC(C)(C)c1ccc(CN(Cc2ccccc2)C(c2ccccn2)c2nnnn2C(C)(C)C)cc1 (stereo not given) | 9.19 |
| C[C@H](CO)N1C[C@H](C)[C@@H](CN(C)Cc2ccc(-c3ccccc3)cc2)Oc2c(NC(=O)Cc3ccccc3)cccc2C1=O | 11.9 |
| CC(=O)Nc1ccc(Br)cc1C(=O)C(=O)O | 2.32 |
| C=CCc1c(C)[nH]c(=O)[nH]c1=O | -3.62 |
| Cc1noc(C)c1NC(=O)N(C)C[C@H]1Oc2ccc(NC(=O)NC(C)C)cc2C(=O)N([C@H](C)CO)C[C@@H]1C | -14.8 |
| CCCn1c(N)c(C(=O)CSc2nnc3n2CCCCC3)c(=O)n(C)c1=O | -16.1 |
| CC(C)CNS(=O)(=O)c1cc(C(=O)OC2CCOC2=O)c(Cl)cc1Cl (stereo not given) | -8.56 |
| COc1ccccc1CNc1ncccc1[N+](=O)[O-] | -1.95 |
| COc1ccccc1C(CNc1ncccc1[N+](=O)[O-])N(C)C (stereo not given) | -0.51 |
| CC(=O)c1ccc2c(c1)C1C(Cl)C(Sc3ccccc3[N+](=O)[O-])CC1C(c1ccccc1)N2 (stereo not given) | -9.68 |

| SMILES | inhibition [%] |
| --- | --- |
| CC(=O)c1ccc2c(c1)C1C(Cl)C(Sc3ccccc3[N+](=O)[O-])CC1C(C(=O)O)N2 (stereo not given) | 27.9 |
| O=C(CN1CCN(C(=O)c2ccco2)CC1)Nc1ccccc1 | 0.71 |
| CN(C)c1nc2c(c(=O)[nH]c(=O)n2C)n1CCCc1ccccc1 | -3.17 |
| O=C(O)CP(=O)(O)O | -2.09 |
| CCc1cccc(CC)c1NC(=O)CN(CC(=O)O)CC(=O)O | 5.31 |
| Cn1c(=O)c2cc(S(=O)(=O)NC(C(=O)N3CCCCCC3)c3ccccc3)ccc2n(C)c1=O (stereo not given) | -3.38 |
| COc1ccccc1-c1cc(C(=O)NC(C)c2ccccc2)no1 (stereo not given) | 10.7 |
| Cc1nc(N)c(Cc2ccccc2F)c(N)n1 | -3.84 |
| Nc1nc(N)c(Cc2ccc(Cl)cc2Cl)c(N)n1 | -5.28 |
| O=C(Cc1c(F)cccc1Cl)Nc1ccccn1 | -10.5 |
| Clc1ccc(COc2ccccn2)c(Cl)c1 | 18.9 |
| CNc1cc(C(F)(F)F)nc(-c2ccccn2)n1 | -7.32 |
| Cc1n[nH]c(C)c1Cc1c(F)cccc1Cl | -22.1 |
| N#C/C(=C/c1ccc(-c2ccc(C(=O)O)c(Cl)c2)o1)C(=O)NCC1CCCO1 (stereo not given) | 9.84 |
| CN(CC(=O)Nc1ccncc1)S(=O)(=O)c1ccc(Cl)cc1 | 4.38 |
| CC(C)S(=O)(=O)c1cnc(N2CCOCC2)nc1N | -0.07 |
| Cc1cc(C(=O)CSc2nnc(N)s2)c(C)n1Cc1cccs1 | -7.01 |
| CCS(=O)(=O)N(CC(=O)Nc1cccc2ccccc12)c1ccc(OC)cc1 | -2 |
| CC(=O)Nc1ccc(NC(=O)C(NS(=O)(=O)c2cccc3nsnc23)C(C)C)cc1 (stereo not given) | 4.6 |
| c1ccc(-c2cn(C[C@H]3CC[C@@H]([C@@H]4CC[C@H](Cn5cc(-c6ccccc6)nn5)O4)O3)nn2)cc1 | 1.07 |

| SMILES | inhibition [%] |
| --- | --- |
| Cc1ccc(-c2cn(C[C@H]3CC[C@@H]([C@@H]4CC[C@H](Cn5cc(-c6ccc(C)cc6)nn5)O4)O3)nn2)cc1 | 1.46 |
| c1cncc(-c2cn(C[C@H]3CC[C@H](Cn4cc(-c5cccnc5)nn4)O3)nn2)c1 | -19.1 |
| c1cncc(-c2cn(C[C@H]3CC[C@@H]([C@@H]4CC[C@H](Cn5cc(-c6cccnc6)nn5)O4)O3)nn2)c1 | -3.65 |
| COc1ccc(-c2cc(C#N)nc(NN)n2)cc1 | 4.09 |
| N/C(CSc1ccccn1)=N\OCc1c(Cl)cccc1Cl | -0.92 |
| Cc1ccc(CNC(=O)CSc2ccc(-c3ccco3)nn2)cc1 | 0.95 |
| CCC(=O)Nc1cc(-c2nn(CC(=O)N3CCCCC3)c(=O)c3ccccc23)ccc1N1CCOCC1 | -7.33 |
| C=CC[C@H]1C=C[C@@H](C(C(=O)OC)C(=O)OC)CN1C(C)=O | -4.78 |
| COCCOC(=O)c1c(NC(=O)COC(=O)Cc2cccc(OC)c2)sc(C(N)=O)c1C | 6.16 |
| C/C(=N\NC(=O)c1cc2ccccc2cc1O)c1cccs1 | -6 |
| C/C(=N/NC(=O)c1cc2ccccc2cc1O)c1ccco1 | -9.07 |
| C/C(=N\NC(=O)c1cc(Br)ccc1O)c1cccs1 | 0.04 |
| O=C(N/N=C/c1ccccn1)c1cc(Br)ccc1O | -2.68 |
| CN1CCc2cc3c(c4c2C1CC41CCC(=NO)CC1)OCO3 (stereo not given) | 4.88 |
| C=CCOC(=O)C1=C[C@H](C2CC2)[C@@H](CCCO)[C@H](OCC)O1 | -9.11 |
| CC(C)/C=C/C(=O)N1CCCC(N2CCN(c3ccccc3F)CC2)C1 (stereo not given) | -4.31 |
| Cc1nnc2sc(SCc3ccccc3Cl)nn2c1=O | -4.7 |
| COc1ccccc1NC(=O)CSc1nnc(C)s1 | 4.51 |
| COc1ccc(OC)c(NC(=O)CSc2nn3c(=O)c(C)nnc3s2)c1 | 12.7 |
| Cc1ccccc1CSc1nn2c(=O)c(C)nnc2s1 | -4.51 |

— PubChem BioAssay AID504329 (Southern Research Specialized Biocontainment Screening …, 2011)
